How the values were obtained:
[1] = target: Receptor tyrosine-protein kinase erbB-4 (Homo sapiens) (UniProt Q15303); conditions: at 1 µM
[2] = target: Receptor tyrosine-protein kinase erbB-4 (Homo sapiens) (UniProt Q15303); conditions: at 10 µM
[3] = target: Ephrin type-A receptor 5 (Homo sapiens) (UniProt P54756); conditions: at 1 µM
[4] = target: Ephrin type-A receptor 5 (Homo sapiens) (UniProt P54756); conditions: at 10 µM
[5] = target: Ephrin type-A receptor 7 (Homo sapiens) (UniProt Q15375); conditions: at 1 µM
Sequence of Ephrin type-A receptor 7 (Homo sapiens) (Q15375 28-998 limits assumed): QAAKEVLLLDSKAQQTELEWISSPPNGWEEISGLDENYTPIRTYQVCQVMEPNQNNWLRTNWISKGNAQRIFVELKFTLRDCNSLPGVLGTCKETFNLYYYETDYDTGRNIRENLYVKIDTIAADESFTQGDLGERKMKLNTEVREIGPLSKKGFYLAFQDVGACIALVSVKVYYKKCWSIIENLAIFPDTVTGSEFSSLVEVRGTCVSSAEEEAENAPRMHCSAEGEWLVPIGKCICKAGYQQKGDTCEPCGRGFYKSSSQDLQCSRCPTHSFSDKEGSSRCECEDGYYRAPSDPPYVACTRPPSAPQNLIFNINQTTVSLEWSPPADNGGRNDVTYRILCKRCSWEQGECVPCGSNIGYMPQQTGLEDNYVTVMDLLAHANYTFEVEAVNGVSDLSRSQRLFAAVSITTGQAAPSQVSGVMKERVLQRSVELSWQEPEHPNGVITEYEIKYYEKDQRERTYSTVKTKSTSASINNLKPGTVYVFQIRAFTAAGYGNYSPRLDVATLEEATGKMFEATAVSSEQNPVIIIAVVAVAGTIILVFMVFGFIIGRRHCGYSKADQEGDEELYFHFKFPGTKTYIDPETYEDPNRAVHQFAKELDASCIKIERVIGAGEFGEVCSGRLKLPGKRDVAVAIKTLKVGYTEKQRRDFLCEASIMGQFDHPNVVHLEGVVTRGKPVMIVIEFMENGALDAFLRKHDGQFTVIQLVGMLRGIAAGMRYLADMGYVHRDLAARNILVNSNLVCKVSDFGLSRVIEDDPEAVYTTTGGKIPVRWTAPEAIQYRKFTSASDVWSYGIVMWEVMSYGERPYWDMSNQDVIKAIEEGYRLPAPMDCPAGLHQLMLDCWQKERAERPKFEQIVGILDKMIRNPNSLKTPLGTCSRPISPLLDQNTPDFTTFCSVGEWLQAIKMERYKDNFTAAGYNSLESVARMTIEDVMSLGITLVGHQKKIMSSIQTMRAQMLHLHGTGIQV

[6] = target: Ephrin type-A receptor 7 (Homo sapiens) (UniProt Q15375); conditions: at 10 µM
[7] = target: T1, Ephrin type-A receptor 8 (Homo sapiens) (UniProt P29322); conditions: at 10 µM
T1 sequence (whole entry): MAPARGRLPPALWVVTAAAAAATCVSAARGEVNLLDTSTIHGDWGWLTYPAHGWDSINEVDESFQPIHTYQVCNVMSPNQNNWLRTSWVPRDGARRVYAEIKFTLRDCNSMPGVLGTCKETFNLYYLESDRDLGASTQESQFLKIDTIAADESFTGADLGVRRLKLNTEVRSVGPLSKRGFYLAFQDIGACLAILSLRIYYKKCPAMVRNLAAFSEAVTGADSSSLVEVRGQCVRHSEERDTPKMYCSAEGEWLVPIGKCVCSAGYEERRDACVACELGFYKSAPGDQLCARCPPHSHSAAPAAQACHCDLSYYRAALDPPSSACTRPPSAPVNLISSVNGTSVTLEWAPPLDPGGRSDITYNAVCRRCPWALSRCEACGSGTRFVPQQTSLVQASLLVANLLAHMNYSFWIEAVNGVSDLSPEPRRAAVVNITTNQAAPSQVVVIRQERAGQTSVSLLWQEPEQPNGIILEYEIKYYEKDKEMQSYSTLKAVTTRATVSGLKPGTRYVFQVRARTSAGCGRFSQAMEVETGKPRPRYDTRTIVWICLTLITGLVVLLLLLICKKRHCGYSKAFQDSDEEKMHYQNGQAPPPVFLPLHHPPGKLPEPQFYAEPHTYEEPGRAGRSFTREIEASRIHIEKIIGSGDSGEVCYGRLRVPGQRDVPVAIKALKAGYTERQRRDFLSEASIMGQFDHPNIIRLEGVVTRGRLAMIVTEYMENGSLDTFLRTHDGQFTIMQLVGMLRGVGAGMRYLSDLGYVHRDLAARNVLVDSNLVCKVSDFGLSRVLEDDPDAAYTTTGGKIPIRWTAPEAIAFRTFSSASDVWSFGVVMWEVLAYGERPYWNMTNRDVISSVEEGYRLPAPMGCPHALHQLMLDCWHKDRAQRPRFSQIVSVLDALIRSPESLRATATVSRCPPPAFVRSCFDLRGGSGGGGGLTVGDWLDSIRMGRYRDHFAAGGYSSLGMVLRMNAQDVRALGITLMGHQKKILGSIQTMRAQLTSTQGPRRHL

[8] = target: T2, Ephrin type-B receptor 1 (Homo sapiens) (UniProt P54762); conditions: at 10 µM
T2 sequence (whole entry): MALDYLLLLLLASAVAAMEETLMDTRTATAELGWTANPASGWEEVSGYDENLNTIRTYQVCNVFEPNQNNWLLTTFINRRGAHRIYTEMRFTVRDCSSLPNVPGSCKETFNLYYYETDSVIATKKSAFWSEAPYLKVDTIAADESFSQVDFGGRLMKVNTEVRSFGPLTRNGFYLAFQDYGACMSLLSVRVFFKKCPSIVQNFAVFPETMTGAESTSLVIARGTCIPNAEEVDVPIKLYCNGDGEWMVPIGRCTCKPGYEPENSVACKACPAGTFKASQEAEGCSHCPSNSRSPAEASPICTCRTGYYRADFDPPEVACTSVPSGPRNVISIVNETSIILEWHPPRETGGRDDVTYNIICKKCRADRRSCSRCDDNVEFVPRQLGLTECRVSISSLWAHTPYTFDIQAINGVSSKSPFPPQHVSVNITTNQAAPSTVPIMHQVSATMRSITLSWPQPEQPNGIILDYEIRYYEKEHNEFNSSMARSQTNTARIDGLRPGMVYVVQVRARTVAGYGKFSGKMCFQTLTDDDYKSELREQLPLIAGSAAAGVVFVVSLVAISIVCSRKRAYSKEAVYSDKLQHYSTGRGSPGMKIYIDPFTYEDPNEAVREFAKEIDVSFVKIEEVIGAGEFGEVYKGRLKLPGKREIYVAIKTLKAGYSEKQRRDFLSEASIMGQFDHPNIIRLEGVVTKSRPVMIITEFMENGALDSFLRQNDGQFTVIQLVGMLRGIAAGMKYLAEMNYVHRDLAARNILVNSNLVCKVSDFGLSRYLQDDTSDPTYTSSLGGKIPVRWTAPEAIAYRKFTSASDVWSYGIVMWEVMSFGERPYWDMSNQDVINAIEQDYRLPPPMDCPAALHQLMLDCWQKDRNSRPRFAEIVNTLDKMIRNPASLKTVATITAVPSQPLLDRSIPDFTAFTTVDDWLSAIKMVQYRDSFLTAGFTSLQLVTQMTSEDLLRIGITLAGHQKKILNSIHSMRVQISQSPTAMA

[9] = target: T3, Ephrin type-B receptor 2 (Homo sapiens) (UniProt P29323); conditions: at 10 µM
T3 sequence (whole entry): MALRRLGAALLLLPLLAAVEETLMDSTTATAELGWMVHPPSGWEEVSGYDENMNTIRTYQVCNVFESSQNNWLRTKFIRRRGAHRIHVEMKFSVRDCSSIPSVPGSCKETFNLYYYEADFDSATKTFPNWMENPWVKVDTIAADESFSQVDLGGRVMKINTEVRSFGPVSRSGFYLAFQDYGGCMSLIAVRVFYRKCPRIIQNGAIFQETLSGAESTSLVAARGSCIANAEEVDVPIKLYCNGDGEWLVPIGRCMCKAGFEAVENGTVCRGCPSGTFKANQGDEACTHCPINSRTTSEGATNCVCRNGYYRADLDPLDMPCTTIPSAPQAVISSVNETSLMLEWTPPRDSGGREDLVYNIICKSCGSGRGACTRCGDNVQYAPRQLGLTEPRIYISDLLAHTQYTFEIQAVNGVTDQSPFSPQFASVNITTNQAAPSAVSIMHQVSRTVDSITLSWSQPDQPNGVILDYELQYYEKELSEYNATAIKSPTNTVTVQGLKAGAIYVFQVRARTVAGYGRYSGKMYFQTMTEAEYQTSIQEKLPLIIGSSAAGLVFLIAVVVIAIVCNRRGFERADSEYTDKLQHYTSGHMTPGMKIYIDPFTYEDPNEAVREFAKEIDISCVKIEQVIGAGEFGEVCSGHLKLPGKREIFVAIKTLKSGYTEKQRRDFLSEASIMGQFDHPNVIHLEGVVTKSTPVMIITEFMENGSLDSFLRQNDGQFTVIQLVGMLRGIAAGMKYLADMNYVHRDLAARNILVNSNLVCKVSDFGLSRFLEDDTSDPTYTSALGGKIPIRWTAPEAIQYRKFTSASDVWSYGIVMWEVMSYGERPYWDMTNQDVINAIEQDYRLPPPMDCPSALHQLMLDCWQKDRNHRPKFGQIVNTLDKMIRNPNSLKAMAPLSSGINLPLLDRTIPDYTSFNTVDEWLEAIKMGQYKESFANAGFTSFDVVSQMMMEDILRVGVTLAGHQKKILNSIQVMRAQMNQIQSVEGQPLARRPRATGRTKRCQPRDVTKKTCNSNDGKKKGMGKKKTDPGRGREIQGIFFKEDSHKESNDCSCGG

[10] = target: T4, Ephrin type-B receptor 3 (Homo sapiens) (UniProt P54753); conditions: at 10 µM
T4 sequence (whole entry): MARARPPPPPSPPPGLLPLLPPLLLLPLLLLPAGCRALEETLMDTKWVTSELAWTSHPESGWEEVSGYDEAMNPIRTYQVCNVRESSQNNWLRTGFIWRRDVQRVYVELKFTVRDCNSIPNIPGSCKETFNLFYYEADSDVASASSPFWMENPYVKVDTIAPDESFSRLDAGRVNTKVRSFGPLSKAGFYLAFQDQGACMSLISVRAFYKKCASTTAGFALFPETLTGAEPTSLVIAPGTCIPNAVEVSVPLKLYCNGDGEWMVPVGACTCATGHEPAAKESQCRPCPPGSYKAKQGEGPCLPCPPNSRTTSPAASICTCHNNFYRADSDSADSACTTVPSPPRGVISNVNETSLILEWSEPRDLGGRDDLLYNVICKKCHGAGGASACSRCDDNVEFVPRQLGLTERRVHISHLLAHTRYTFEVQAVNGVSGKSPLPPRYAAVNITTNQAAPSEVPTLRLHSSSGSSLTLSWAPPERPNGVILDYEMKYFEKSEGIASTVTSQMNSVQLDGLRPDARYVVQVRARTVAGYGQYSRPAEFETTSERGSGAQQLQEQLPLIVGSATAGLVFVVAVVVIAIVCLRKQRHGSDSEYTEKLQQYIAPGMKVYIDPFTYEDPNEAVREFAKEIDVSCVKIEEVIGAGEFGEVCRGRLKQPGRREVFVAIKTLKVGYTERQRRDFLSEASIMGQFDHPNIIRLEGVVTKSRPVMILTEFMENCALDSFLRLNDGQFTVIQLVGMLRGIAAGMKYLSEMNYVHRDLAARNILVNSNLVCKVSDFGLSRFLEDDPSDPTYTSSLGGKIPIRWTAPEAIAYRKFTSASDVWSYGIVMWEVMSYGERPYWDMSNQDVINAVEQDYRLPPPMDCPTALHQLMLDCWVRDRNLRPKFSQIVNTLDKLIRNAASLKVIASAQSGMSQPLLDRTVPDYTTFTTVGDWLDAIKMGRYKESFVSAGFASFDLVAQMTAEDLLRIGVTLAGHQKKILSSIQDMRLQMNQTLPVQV

[11] = target: T5, Ephrin type-B receptor 4 (Homo sapiens) (UniProt P54760); conditions: at 1 µM
T5 sequence (whole entry): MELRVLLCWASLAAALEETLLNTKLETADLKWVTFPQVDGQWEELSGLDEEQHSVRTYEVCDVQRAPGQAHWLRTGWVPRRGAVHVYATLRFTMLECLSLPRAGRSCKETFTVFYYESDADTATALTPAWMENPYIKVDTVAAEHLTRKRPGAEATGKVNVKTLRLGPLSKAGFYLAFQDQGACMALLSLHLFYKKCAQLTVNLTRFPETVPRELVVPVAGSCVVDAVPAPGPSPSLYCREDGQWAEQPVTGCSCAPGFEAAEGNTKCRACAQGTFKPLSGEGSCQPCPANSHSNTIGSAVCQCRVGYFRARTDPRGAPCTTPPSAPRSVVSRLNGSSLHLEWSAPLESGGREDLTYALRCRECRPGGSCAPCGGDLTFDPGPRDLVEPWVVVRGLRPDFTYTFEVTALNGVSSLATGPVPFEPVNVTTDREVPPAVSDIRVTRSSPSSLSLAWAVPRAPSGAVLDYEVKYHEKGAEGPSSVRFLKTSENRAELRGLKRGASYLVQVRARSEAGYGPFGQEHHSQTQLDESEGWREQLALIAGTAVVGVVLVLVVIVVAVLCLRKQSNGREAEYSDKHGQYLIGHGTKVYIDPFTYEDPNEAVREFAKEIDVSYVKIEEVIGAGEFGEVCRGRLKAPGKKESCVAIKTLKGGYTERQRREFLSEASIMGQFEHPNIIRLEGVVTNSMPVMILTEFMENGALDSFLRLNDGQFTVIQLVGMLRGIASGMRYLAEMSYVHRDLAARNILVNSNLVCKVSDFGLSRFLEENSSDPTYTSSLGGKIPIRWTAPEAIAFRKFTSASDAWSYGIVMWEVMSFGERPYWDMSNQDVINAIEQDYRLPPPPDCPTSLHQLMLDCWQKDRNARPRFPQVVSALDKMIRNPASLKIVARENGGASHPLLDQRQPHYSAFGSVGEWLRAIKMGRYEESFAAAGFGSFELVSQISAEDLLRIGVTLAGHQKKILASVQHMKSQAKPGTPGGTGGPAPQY

[12] = target: T5, Ephrin type-B receptor 4 (Homo sapiens); conditions: at 10 µM
[13] = target: Focal adhesion kinase 1 (Homo sapiens) (UniProt Q05397); conditions: at 1 µM
Sequence of Focal adhesion kinase 1 (Homo sapiens) (Q05397 2-1052 limits assumed): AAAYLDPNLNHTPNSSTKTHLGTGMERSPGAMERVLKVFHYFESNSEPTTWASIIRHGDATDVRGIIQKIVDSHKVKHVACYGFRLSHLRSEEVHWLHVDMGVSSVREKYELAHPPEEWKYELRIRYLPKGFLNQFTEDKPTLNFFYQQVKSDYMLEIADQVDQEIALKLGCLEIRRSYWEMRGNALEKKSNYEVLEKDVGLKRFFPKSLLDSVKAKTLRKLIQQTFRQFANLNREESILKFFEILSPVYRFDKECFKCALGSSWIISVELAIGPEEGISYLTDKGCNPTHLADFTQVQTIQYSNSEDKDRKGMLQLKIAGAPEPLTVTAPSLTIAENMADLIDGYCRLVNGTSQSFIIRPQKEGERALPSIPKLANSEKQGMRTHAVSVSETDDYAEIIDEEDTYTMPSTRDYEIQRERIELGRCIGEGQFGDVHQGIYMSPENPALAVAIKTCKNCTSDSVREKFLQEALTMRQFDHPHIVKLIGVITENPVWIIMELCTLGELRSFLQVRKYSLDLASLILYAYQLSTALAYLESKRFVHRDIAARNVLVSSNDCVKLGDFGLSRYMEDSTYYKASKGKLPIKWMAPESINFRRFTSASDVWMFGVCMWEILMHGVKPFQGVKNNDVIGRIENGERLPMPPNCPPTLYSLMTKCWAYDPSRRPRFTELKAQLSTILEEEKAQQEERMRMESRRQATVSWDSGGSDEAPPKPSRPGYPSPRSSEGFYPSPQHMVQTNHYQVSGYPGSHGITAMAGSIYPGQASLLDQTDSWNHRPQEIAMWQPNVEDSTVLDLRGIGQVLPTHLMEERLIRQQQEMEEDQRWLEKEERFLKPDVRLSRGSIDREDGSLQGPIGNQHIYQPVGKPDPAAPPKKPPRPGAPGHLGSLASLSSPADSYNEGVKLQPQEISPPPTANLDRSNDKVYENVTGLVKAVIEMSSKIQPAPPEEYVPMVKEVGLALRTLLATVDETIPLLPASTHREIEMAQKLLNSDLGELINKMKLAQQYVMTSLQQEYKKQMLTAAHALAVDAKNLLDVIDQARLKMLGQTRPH

[14] = target: Ephrin type-A receptor 4 (Homo sapiens) (UniProt P54764); conditions: at 1 µM
[15] = target: Ephrin type-A receptor 4 (Homo sapiens) (UniProt P54764); conditions: at 10 µM
[16] = target: T2, Ephrin type-B receptor 1 (Homo sapiens); conditions: at 1 µM
[17] = target: T3, Ephrin type-B receptor 2 (Homo sapiens); conditions: at 1 µM
[18] = target: T4, Ephrin type-B receptor 3 (Homo sapiens); conditions: at 1 µM

Sequence of Ephrin type-A receptor 5 (Homo sapiens) (P54756 whole entry): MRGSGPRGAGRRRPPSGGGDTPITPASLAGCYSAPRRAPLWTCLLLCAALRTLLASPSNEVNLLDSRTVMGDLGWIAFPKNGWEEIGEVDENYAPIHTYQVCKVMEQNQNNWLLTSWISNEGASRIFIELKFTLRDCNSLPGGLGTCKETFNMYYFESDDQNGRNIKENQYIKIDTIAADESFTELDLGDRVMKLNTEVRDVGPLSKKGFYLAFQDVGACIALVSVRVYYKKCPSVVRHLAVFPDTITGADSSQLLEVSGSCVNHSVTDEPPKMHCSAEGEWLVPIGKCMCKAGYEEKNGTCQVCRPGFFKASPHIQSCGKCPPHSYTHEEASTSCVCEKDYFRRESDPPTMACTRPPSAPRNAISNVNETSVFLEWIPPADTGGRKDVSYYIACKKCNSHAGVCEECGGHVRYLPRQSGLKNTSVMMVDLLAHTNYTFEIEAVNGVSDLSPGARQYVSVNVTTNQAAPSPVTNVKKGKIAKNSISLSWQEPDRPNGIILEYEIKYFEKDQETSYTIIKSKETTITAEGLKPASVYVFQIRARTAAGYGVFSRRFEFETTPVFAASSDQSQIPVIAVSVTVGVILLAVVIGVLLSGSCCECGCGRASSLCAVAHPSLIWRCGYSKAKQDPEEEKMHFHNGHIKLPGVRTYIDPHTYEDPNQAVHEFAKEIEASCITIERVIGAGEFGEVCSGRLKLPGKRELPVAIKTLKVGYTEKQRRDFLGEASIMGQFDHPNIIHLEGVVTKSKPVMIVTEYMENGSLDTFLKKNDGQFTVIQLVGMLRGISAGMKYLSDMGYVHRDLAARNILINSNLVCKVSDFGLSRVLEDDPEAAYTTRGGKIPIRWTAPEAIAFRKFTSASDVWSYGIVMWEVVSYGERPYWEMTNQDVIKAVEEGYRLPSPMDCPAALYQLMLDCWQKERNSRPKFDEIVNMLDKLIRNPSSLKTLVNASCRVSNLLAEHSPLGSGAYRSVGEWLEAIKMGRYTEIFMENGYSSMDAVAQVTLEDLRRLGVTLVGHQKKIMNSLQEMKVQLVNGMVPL
Sequence of Receptor tyrosine-protein kinase erbB-4 (Homo sapiens) (Q15303 whole entry): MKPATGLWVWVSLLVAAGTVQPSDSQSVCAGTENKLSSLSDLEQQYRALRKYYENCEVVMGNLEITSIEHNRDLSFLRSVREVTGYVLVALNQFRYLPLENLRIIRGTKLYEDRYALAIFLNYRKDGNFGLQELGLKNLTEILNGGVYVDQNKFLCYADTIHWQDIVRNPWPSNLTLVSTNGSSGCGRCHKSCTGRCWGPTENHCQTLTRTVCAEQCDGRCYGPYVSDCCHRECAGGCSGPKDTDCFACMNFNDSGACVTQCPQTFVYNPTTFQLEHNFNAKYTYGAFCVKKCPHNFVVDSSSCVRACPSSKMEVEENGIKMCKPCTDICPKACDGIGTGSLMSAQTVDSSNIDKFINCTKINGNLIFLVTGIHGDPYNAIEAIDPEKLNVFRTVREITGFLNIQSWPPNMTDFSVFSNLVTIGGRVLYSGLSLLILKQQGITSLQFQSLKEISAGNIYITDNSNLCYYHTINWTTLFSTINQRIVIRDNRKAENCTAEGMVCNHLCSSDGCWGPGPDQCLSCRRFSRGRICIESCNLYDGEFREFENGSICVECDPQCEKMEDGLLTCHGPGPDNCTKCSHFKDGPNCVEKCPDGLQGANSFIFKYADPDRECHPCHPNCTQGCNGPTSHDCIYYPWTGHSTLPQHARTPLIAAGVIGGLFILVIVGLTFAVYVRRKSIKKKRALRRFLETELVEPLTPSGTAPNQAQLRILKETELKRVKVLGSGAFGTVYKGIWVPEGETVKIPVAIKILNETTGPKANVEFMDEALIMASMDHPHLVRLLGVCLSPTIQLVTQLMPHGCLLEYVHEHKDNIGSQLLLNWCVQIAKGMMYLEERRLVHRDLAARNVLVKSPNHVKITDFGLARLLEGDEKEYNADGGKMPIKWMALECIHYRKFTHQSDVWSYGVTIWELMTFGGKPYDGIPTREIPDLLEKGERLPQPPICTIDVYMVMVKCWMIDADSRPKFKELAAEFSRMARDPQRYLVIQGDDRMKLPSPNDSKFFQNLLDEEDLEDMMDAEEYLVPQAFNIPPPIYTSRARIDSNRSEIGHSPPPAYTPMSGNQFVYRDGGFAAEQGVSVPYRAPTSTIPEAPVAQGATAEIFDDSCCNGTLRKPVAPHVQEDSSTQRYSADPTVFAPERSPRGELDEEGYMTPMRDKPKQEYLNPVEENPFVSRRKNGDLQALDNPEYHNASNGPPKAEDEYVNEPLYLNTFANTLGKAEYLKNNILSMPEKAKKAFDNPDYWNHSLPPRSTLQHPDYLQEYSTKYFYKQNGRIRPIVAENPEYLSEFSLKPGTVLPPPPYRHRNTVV

Structure (SMILES) | residual activity [1] [%] | residual activity [2] [%] | residual activity [3] [%] | residual activity [4] [%] | residual activity [5] [%] | residual activity [6] [%] | residual activity [7] [%] | residual activity [8] [%] | residual activity [9] [%] | residual activity [10] [%] | residual activity [11] [%] | residual activity [12] [%] | residual activity [13] [%] | residual activity [14] [%] | residual activity [15] [%] | residual activity [16] [%] | residual activity [17] [%] | residual activity [18]
CCN1/C(=C/C(C)=O)Sc2ccc(OC)cc21 | 75 | 69 |  |  |  |  |  |  |  |  |  |  |  |  |  |  |  | 
O=C(c1cc2cc(O)ccc2[nH]1)c1cc2cc(O)ccc2[nH]1 | 73 | 63 | 78 | 32 | 83 | 66 | 73 | 28 | 24 | 126 | 72 | 13 | 112 |  |  |  |  | 
Nc1nc(Nc2ccc(S(N)(=O)=O)cc2)nn1C(=O)c1c(F)cccc1F |  |  | 103 | 73 | 52 | 8 | 55 | 14 | 68 |  |  |  | 102 | 108 | 95 | 78 | 103 | 115% (inactive)
